This is part of a sample that, as a whole, favours compounds with a hit. Of some 83,000 tested, about 20% had one in any assay.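 For each line, cells grew in 96-well plates with the test compound present at a single concentration for 48 hours.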 Calls of active or inactive are those of the source. How the source made its calls: active means growth percent below 10; inactive means the rest.
Legend:
Test in all cases: NCI-60 one-dose screen, 48 h (100 = growth as untreated, 0 = no growth, -100 = all killed)
SK-MEL-2 melanoma = conditions: 10 µM unless noted
EKVX NSCLC = conditions: 10 µM unless noted
SN12C renal = conditions: 10 µM unless noted
UO-31 renal = conditions: 10 µM unless noted
TK-10 renal = conditions: 10 µM unless noted
ACHN renal = conditions: 10 µM unless noted
CAKI-1 renal = conditions: 10 µM
CCRF-CEM leukemia = conditions: 10 µM unless noted
MOLT-4 leukemia = conditions: 10 µM unless noted
SR leukemia = conditions: 10 µM unless noted
RPMI-8226 leukemia = conditions: 10 µM unless noted
OVCAR-8 ovarian = conditions: 10 µM unless noted
OVCAR-5 ovarian = conditions: 10 µM unless noted
OVCAR-4 ovarian = conditions: 10 µM unless noted
SK-OV-3 ovarian = conditions: 10 µM unless noted
IGROV1 ovarian = conditions: 10 µM unless noted
OVCAR-3 ovarian = conditions: 10 µM unless noted
HS 578T breast = conditions: 10 µM unless noted
NCI/ADR-RES ovarian = conditions: 10 µM unless noted

Measured: growth

CNC(=O)c1c(NC(=O)c2ccc(F)cc2F)sc2c1CCC(=O)C2
active: SK-MEL-2 melanoma -4.48% | UO-31 renal -94% | ACHN renal 1.41% | CAKI-1 renal -3.18% | CCRF-CEM leukemia 4.01% | MOLT-4 leukemia 2.03% | SR leukemia 1.58% | RPMI-8226 leukemia -12.3% | OVCAR-5 ovarian 0.937% | OVCAR-4 ovarian -40.6% | SK-OV-3 ovarian -4.66% | OVCAR-3 ovarian 0.976% | NCI/ADR-RES ovarian 5.72%
inactive: EKVX NSCLC 14.5% | SN12C renal 17.5% | TK-10 renal 38.7% | OVCAR-8 ovarian 13.9% | IGROV1 ovarian 22.8% | HS 578T breast 24.5%

CN1CCN(c2ccc3c(C(N)=O)c(NC(=O)c4ccc(C(C)(C)C)cc4)sc3c2)CC1
inactive: SK-MEL-2 melanoma 97.4% | EKVX NSCLC 85.2% | SN12C renal 90% | UO-31 renal 97.5% | TK-10 renal 123% | ACHN renal 96.4% | CAKI-1 renal 100% | CCRF-CEM leukemia 53.3% | MOLT-4 leukemia 41.9% | SR leukemia 34.7% | RPMI-8226 leukemia 20.1% | OVCAR-8 ovarian 95.4% | OVCAR-5 ovarian 81.1% | OVCAR-4 ovarian 92.3% | SK-OV-3 ovarian 107% | IGROV1 ovarian 90.3% | OVCAR-3 ovarian 79.3% | HS 578T breast 91.2% | NCI/ADR-RES ovarian 85.9%

CN(C)c1ccc(/C=N/Nc2nc(N/N=C/c3ccc(N(C)C)cc3)nc(N3CCOCC3)n2)cc1
inactive: SK-MEL-2 melanoma 98.6% | EKVX NSCLC 95.4% | SN12C renal 89.2% | UO-31 renal 90.7% | TK-10 renal 110% | ACHN renal 104% | CAKI-1 renal 96% | CCRF-CEM leukemia 13.3% | MOLT-4 leukemia 96.7% | RPMI-8226 leukemia 35% | OVCAR-8 ovarian 99% | OVCAR-5 ovarian 110% | OVCAR-4 ovarian 104% | SK-OV-3 ovarian 110% | IGROV1 ovarian 94.6% | OVCAR-3 ovarian 109% | HS 578T breast 97.6% | NCI/ADR-RES ovarian 99.8%
active: SR leukemia -13.1%

O=C(COc1ccc(C2SCC(=O)N2c2ccccc2)cc1)c1ccccc1 (centres undefined)
inactive: SK-MEL-2 melanoma 103% | EKVX NSCLC 81.2% | SN12C renal 92.3% | UO-31 renal 78.5% | TK-10 renal 124% | ACHN renal 92.5% | CAKI-1 renal 79.2% | CCRF-CEM leukemia 98.9% | MOLT-4 leukemia 88.8% | SR leukemia 91.5% | RPMI-8226 leukemia 91.9% | OVCAR-8 ovarian 94.1% | OVCAR-5 ovarian 104% | OVCAR-4 ovarian 107% | SK-OV-3 ovarian 111% | IGROV1 ovarian 96.4% | OVCAR-3 ovarian 116% | HS 578T breast 94.1% | NCI/ADR-RES ovarian 96.5%

COc1ccccc1/C=C/C(=O)c1nnn(-c2ccc(C(=O)O)cc2)c1C
inactive: SK-MEL-2 melanoma 98.6% | EKVX NSCLC 87.2% | SN12C renal 84.1% | UO-31 renal 87.6% | TK-10 renal 117% | ACHN renal 94% | CAKI-1 renal 96% | CCRF-CEM leukemia 63.9% | MOLT-4 leukemia 94.4% | SR leukemia 67% | RPMI-8226 leukemia 90.4% | OVCAR-8 ovarian 91.6% | OVCAR-5 ovarian 113% | OVCAR-4 ovarian 101% | SK-OV-3 ovarian 106% | IGROV1 ovarian 90.4% | OVCAR-3 ovarian 89.2% | HS 578T breast 106% | NCI/ADR-RES ovarian 93.5%

C=C(C)[C@@H]1CC[C@]2(C(=O)NCCCN(CCC#N)CCC#N)CC[C@]3(C)[C@H](CC[C@@H]4[C@@]5(C)CCC(=O)C(C)(C)[C@@H]5CC[C@]43C)[C@@H]12
inactive: SK-MEL-2 melanoma 102% | EKVX NSCLC 104% | SN12C renal 94.3% | UO-31 renal 95.1% | TK-10 renal 101% | ACHN renal 99.9% | CAKI-1 renal 75% | CCRF-CEM leukemia 103% | MOLT-4 leukemia 88.1% | SR leukemia 95.7% | RPMI-8226 leukemia 103% | OVCAR-8 ovarian 105% | OVCAR-5 ovarian 103% | OVCAR-4 ovarian 105% | SK-OV-3 ovarian 104% | IGROV1 ovarian 112% | OVCAR-3 ovarian 118% | HS 578T breast 105% | NCI/ADR-RES ovarian 102%

CCOC(=O)c1c(NCC(=O)Nc2cccc(Cl)c2)sc2c1CCCC2
inactive: SK-MEL-2 melanoma 93.5% | EKVX NSCLC 89.9% | SN12C renal 73% | UO-31 renal 76.4% | TK-10 renal 146% | ACHN renal 88.7% | CAKI-1 renal 68.4% | CCRF-CEM leukemia 58% | MOLT-4 leukemia 47.2% | SR leukemia 69.4% | RPMI-8226 leukemia 78.6% | OVCAR-8 ovarian 87.7% | OVCAR-5 ovarian 94.5% | OVCAR-4 ovarian 80.3% | SK-OV-3 ovarian 84.2% | IGROV1 ovarian 50.6% | OVCAR-3 ovarian 82.8% | HS 578T breast 77.4% | NCI/ADR-RES ovarian 81.6%

CCCCCCNC(=O)Oc1ccc(/C(=C(\C)c2ccc(OC)cc2)c2ccc(OCCN(C)C)cc2)cc1
inactive: SK-MEL-2 melanoma 99.8% | EKVX NSCLC 75% | SN12C renal 78.8% | UO-31 renal 52.1% | TK-10 renal 107% | ACHN renal 88.3% | CAKI-1 renal 82.9% | CCRF-CEM leukemia 67.3% | MOLT-4 leukemia 44.5% | SR leukemia 13.1% | RPMI-8226 leukemia 19.4% | OVCAR-8 ovarian 86.4% | OVCAR-5 ovarian 86.8% | OVCAR-4 ovarian 90.9% | SK-OV-3 ovarian 103% | IGROV1 ovarian 68.4% | OVCAR-3 ovarian 91.3% | HS 578T breast 83.2% | NCI/ADR-RES ovarian 74.8%

CCOC(=O)c1c(NC(=O)c2ccc(C(C)(C)C)cc2)sc2cc(OCCN3CCCCC3)ccc12
inactive: SK-MEL-2 melanoma 98.6% | EKVX NSCLC 87.5% | SN12C renal 78.1% | UO-31 renal 74.5% | TK-10 renal 112% | ACHN renal 93% | CAKI-1 renal 84.2% | CCRF-CEM leukemia 56.2% | MOLT-4 leukemia 72.3% | SR leukemia 16.5% | RPMI-8226 leukemia 14.6% | OVCAR-8 ovarian 93.4% | OVCAR-5 ovarian 91.8% | OVCAR-4 ovarian 102% | SK-OV-3 ovarian 106% | IGROV1 ovarian 74.9% | OVCAR-3 ovarian 74.8% | HS 578T breast 96.5% | NCI/ADR-RES ovarian 88.3%

CN(C)c1ncc(/C=C2\SC(=S)N(Cc3ccccc3Cl)C2=O)s1
active: OVCAR-4 ovarian 2.09%
inactive: SK-MEL-2 melanoma 86% | EKVX NSCLC 81.7% | SN12C renal 68.7% | UO-31 renal 47.7% | TK-10 renal 96.7% | ACHN renal 76.2% | CAKI-1 renal 79.1% | CCRF-CEM leukemia 77.3% | MOLT-4 leukemia 82% | SR leukemia 87.8% | RPMI-8226 leukemia 86.3% | OVCAR-8 ovarian 95.8% | OVCAR-5 ovarian 87.9% | SK-OV-3 ovarian 107% | IGROV1 ovarian 70.8% | OVCAR-3 ovarian 26.8% | HS 578T breast 101% | NCI/ADR-RES ovarian 90.8%

CCN1C(=O)N(CC)C2SC(N/N=C/c3ccc(OC)cc3)=NC21 (centres undefined)
inactive: SK-MEL-2 melanoma 61.4% | EKVX NSCLC 41.8% | SN12C renal 24.3% | UO-31 renal 43.5% | TK-10 renal 72.8% | ACHN renal 31.3% | CAKI-1 renal 48.7% | CCRF-CEM leukemia 13.1% | MOLT-4 leukemia 10.1% | SR leukemia 19.3% | RPMI-8226 leukemia 17.6% | OVCAR-8 ovarian 26% | OVCAR-5 ovarian 36.8% | OVCAR-4 ovarian 69.1% | SK-OV-3 ovarian 62.4% | IGROV1 ovarian 23.2% | HS 578T breast 31.9%
active: OVCAR-3 ovarian -13.1% | NCI/ADR-RES ovarian 2.95%

COc1cccc(/C=C/C(=O)c2ccc(NC(=O)COc3cccc4cccnc34)cc2)c1
inactive: SK-MEL-2 melanoma 100% | EKVX NSCLC 93.2% | SN12C renal 95.4% | UO-31 renal 82.8% | TK-10 renal 109% | ACHN renal 101% | CAKI-1 renal 92.1% | CCRF-CEM leukemia 95.3% | MOLT-4 leukemia 88.9% | SR leukemia 74.6% | RPMI-8226 leukemia 73.4% | OVCAR-8 ovarian 98.1% | OVCAR-5 ovarian 103% | OVCAR-4 ovarian 101% | SK-OV-3 ovarian 104% | IGROV1 ovarian 100% | OVCAR-3 ovarian 102% | HS 578T breast 100% | NCI/ADR-RES ovarian 90.8%

Oc1ccc(CSc2nnc(-c3cnccn3)o2)c2cccnc12
inactive: EKVX NSCLC 19.3% | TK-10 renal 35.3% | CCRF-CEM leukemia 18.1% | MOLT-4 leukemia 16.9% | SR leukemia 20.5% | OVCAR-8 ovarian 15.1% | OVCAR-5 ovarian 36.9% | OVCAR-4 ovarian 36.6% | IGROV1 ovarian 23.4% | OVCAR-3 ovarian 11.9% | HS 578T breast 19% | NCI/ADR-RES ovarian 33%
active: SK-MEL-2 melanoma -2.52% | SN12C renal 7.45% | UO-31 renal 6.71% | ACHN renal 0.457% | CAKI-1 renal 2.13% | RPMI-8226 leukemia 7.74% | SK-OV-3 ovarian 9.11%

N#Cc1c(NC(=O)c2ccc(F)c(Cl)c2)sc2c1CCC(=O)C2
inactive: SK-MEL-2 melanoma 18.3% | EKVX NSCLC 13.1% | TK-10 renal 15.3% | OVCAR-8 ovarian 16.6% | SK-OV-3 ovarian 25.8%
active: SN12C renal 4.43% | UO-31 renal -99% | ACHN renal -98.8% | CAKI-1 renal -67% | CCRF-CEM leukemia 8.21% | MOLT-4 leukemia 3.13% | SR leukemia 0.0131% | RPMI-8226 leukemia 0.133% | OVCAR-5 ovarian -14.6% | OVCAR-4 ovarian -52% | IGROV1 ovarian -25.7% | OVCAR-3 ovarian -47.3% | HS 578T breast -2.33% | NCI/ADR-RES ovarian -11.8%

IP(CCCCCCCCCCSc1n(Cc2ccc3ccccc3c2)c(-c2ccccc2)c(-c2ccccc2)[n+]1Cc1ccc2ccccc2c1)(c1ccccc1)(c1ccccc1)c1ccccc1
active: SK-MEL-2 melanoma -59.5% | EKVX NSCLC -68.2% | SN12C renal -72.2% | UO-31 renal -4.18% | TK-10 renal -68.3% | ACHN renal -28% | CAKI-1 renal -91.4% | CCRF-CEM leukemia -33.7% | MOLT-4 leukemia -53.6% | SR leukemia -39.8% | RPMI-8226 leukemia -38% | OVCAR-8 ovarian -50.3% | OVCAR-5 ovarian -76.1% | OVCAR-4 ovarian -68.6% | SK-OV-3 ovarian -63% | IGROV1 ovarian -66.5% | OVCAR-3 ovarian -86.4% | HS 578T breast -30.4%
inactive: NCI/ADR-RES ovarian 29.6%

O=C(COc1cccc2cccnc12)Nc1ccc(C(=O)/C=C/c2ccc(Cl)cc2)cc1
active: RPMI-8226 leukemia 7.02%
inactive: SK-MEL-2 melanoma 96.2% | EKVX NSCLC 80.9% | SN12C renal 86% | UO-31 renal 67.7% | TK-10 renal 104% | ACHN renal 94% | CAKI-1 renal 76.2% | CCRF-CEM leukemia 83.3% | MOLT-4 leukemia 67.7% | SR leukemia 61.1% | OVCAR-8 ovarian 94.4% | OVCAR-5 ovarian 105% | OVCAR-4 ovarian 92% | SK-OV-3 ovarian 105% | IGROV1 ovarian 88.8% | OVCAR-3 ovarian 100% | HS 578T breast 98.8% | NCI/ADR-RES ovarian 79.2%
